These results are taken from the supplement of paper PMC13172266.

Counter-ions that a name gives are not always drawn.

For the test, the system named is U2932 TK216-resistant clone 3. In words: cell proliferation relative to vehicle (% of vehicle); higher = less growth inhibition. The conditions noted are these: 500 nM; 72 h. An outline of the steps: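 Parental U2932 cells (ABC-DLBCL) and two clones made resistant to an ETS-targeting agent by almost a year of repeated exposure were treated for 72 h with 348 targeted inhibitors at 500 nM or 50 nM. MTT was then applied for 4 h, the reaction was stopped with 25% SDS, and absorbance was measured on a Cytation 3. Values express proliferation as percent of proliferating cells compared with DMSO vehicle.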
In the case of `O=C(NCc1ccncc1)C12CC3CC(C1)CC(c1ccc(Cl)cc1)(C3)C2`, the cell proliferation was 98.3.

On to `Cc1csc(-c2nnc(Nc3ccc(Oc4ncccc4-c4ccnc(N)n4)cc3)c3ccccc23)c1`, for which the cell proliferation was 78.

Consider `CCS(=O)(=O)N1CC(CC#N)(n2cc(-c3ncnc4[nH]ccc34)cn2)C1`, for which the cell proliferation came out at 104.

For `COc1ccc(-c2ccc3c(N4CCOC[C@@H]4C)nc(N4CCOC[C@@H]4C)nc3n2)cc1CO`, the cell proliferation stood at 40.2.

Consider `CCOc1ccc(Cc2cc([C@@H]3O[C@H](CO)[C@@H](O)[C@H](O)[C@H]3O)ccc2Cl)cc1` [Dapagliflozin], for which the cell proliferation turned out to be 107.

In turn, `CC(=O)O[C@@]12CO[C@@H]1C[C@H](O)[C@@]1(C)C(=O)[C@H](O)C3=C(C)[C@@H](OC(=O)[C@H](O)[C@@H](NC(=O)OC(C)(C)C)c4ccccc4)C[C@@](O)([C@@H](OC(=O)c4ccccc4)[C@H]21)C3(C)C` [Docetaxel] returned a cell proliferation of 6.54.

`O=C(Nc1cccc(Nc2ncc(Br)c(NCCc3cnc[nH]3)n2)c1)N1CCCC1` yielded a cell proliferation of 77.

In the case of `Nc1ccccc1NC(=O)c1ccc(CNC(=O)OCc2cccnc2)cc1` [Entinostat (MS-275)], the cell proliferation is 66.7.

Compound `CC1(C)CCC(CN2CCN(c3ccc(C(=O)NS(=O)(=O)c4ccc(NCC5CCOCC5)c([N+](=O)[O-])c4)c(Oc4cnc5[nH]ccc5c4)c3)CC2)=C(c2ccc(Cl)cc2)C1` yielded a cell proliferation of 35.1.

With `O=C(O)C(Cc1c[nH]c2ccccc12)N1C(=O)c2ccccc2C1=O` (centres undefined), the cell proliferation worked out at 98.

With `Cc1cnc(-c2ccccc2C(C)C)nc1NCc1ccc(-n2ccnn2)cc1`, the cell proliferation is 108.

On to `CCc1ccc(/C=C2/SC(=S)NC2=O)cc1`, for which the cell proliferation worked out at 99.4.

In the case of `O=C(Cc1ccc(-c2ccc(OCCN3CCOCC3)cc2)cn1)NCc1ccccc1`, the cell proliferation is 8.01.

On to `C/C(=C\C(=O)Nc1ccccc1C(=O)O)c1ccc2ccccc2c1`, for which the cell proliferation stood at 100.

As for `CN1CCC(CNc2ccc3ncc(-c4cccc(OC(F)(F)F)c4)n3n2)CC1` [SGI-1776 free base], the cell proliferation was found to be 82.4.

As for `Cc1cn([C@H]2O[C@@H](CO)[C@H](O)[C@H]2F)c(=O)[nH]c1=O` [Clevudine], the cell proliferation was found to be 103.

The compound `CNC(=O)c1cccc(-c2ccc3c(N4CCOC[C@@H]4C)nc(N4CCOC[C@@H]4C)nc3n2)c1` came in with a cell proliferation of 55.6.

For `CCCCCCCCc1ccc(CCC(N)(CO)CO)cc1` [Fingolimod (FTY720) HCl], the cell proliferation was 96.1.

The compound `COC1=CC(c2cc3ccccc3[nH]2)=N/C1=C\c1[nH]c(C)cc1C` [Obatoclax Mesylate (GX15-070)] yielded a cell proliferation of 8.59.

`O=c1[nH]nc(Sc2ncc([N+](=O)[O-])s2)n1-c1ccc2c(c1)OCCO2` gave a cell proliferation of 97.9.

`CN(NC(=O)CC(=O)NN(C)C(=S)c1ccccc1)C(=S)c1ccccc1` [Elesclomol (STA-4783)] returned a cell proliferation of -3.67.

In turn, `C[C@@H]1CN(CC(=O)Nc2ccc3c(c2)Cc2cccc(-c4cc(=O)cc(N5CCOCC5)o4)c2S3)C[C@H](C)O1` gave a cell proliferation of 97.

With `Nc1nc(F)nc2c1ncn2[C@@H]1O[C@H](COP(=O)(O)O)[C@@H](O)[C@@H]1O` [Fludarabine Phosphate], the cell proliferation came to 104.

Turning to `CC/C(=C(\c1ccccc1)c1ccc(OCCN(C)C)cc1)c1ccccc1` [Tamoxifen Citrate], the cell proliferation amounted to 86.3.

The compound `O=C(O)CC[C@H]1CC[C@@](c2cc(F)ccc2F)(S(=O)(=O)c2ccc(Cl)cc2)CC1` gave a cell proliferation of 106.

`CCn1c2ccccc2c2cc(Nc3ccnc(NCCCN4CCOCC4)n3)ccc21` showed a cell proliferation of 88.1.

`O=C(/C=C\n1cnc(-c2cc(C(F)(F)F)cc(C(F)(F)F)c2)n1)NNc1cnccn1`: the cell proliferation was determined as 57.6.

As for `CCN(CC)CCNC(=O)c1c(C)[nH]c(/C=C2\C(=O)Nc3ccc(F)cc32)c1C` [Sunitinib Malate], the cell proliferation came out at 92.6.

`N#Cc1c(Oc2ccc(F)c(NC(=O)Cc3cccc(C(F)(F)F)c3)c2)ccc2nc(NC(=O)C3CC3)sc12` came in with a cell proliferation of 103.

The compound `Cc1nc(C(=O)NCC(=O)O)c(O)c2ccc(Oc3ccccc3)cc12` gave a cell proliferation of 98.5.

In turn, `C[C@H]1c2cccc(O)c2C(=O)C2=C(O)[C@]3(O)C(=O)C(C(N)=O)=C(O)[C@@H](N(C)C)[C@@H]3[C@@H](O)[C@@H]21` [Doxycycline Hyclate] had a cell proliferation of 102.

As for `CS(=O)(=O)c1ccc(C(=O)Nc2ccc(Cl)c(-c3ccccn3)c2)c(Cl)c1` [Vismodegib (GDC-0449)], the cell proliferation was 113.

As for `NC(=O)c1ncn([C@@H]2O[C@H](CO)[C@@H](O)[C@H]2O)c1N` [Acadesine], the cell proliferation was found to be 98.1.

`O=C(O)CCNc1cc(N2CCc3ccccc3CC2)nc(-c2ccccn2)n1` came in with a cell proliferation of 102.

Take `Oc1cccc(-c2nc(N3CCOCC3)c3oc4ncccc4c3n2)c1`: the cell proliferation amounted to 46.3.

On to `C#Cc1cccc(Nc2ncnc3cc(OC)c(OCCCCCCC(=O)NO)cc23)c1`, for which the cell proliferation was determined as 52.5.

Take `CC1(C)CCC(c2ccc(Cl)cc2)=C(CN2CCN(c3ccc(C(=O)NS(=O)(=O)c4ccc(N[C@H](CCN5CCOCC5)CSc5ccccc5)c(S(=O)(=O)C(F)(F)F)c4)cc3)CC2)C1` [ABT-263 (Navitoclax)]: the cell proliferation came to 64.2.

With `COc1ccc(-c2ccc3c(N4CCOCC4)nc(N4C[C@@H](C)O[C@@H](C)C4)nc3n2)cc1CO`, the cell proliferation was determined as 49.3.

For `CCN(CC)CCCC(C)Nc1ccnc2cc(Cl)ccc12` (centres undefined) [Chloroquine Phosphate], the cell proliferation stood at 111.
